# Results from PubChem BioAssay (NCI).
# This is part of a sample that, as a whole, favours compounds with a hit. Of some 83,000 tested, about 20% had one in any assay.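 Percent growth is the endpoint: 0 to 100 indicates growth inhibition (40 means 60% inhibition), 0 means no net growth, and negative values indicate cell death.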 Values without a mark were called inactive. Activity calls are given as the source filed them. The calls were made as follows: active = growth percent below 10; inactive = the rest.
# Columns and labels:
# Experiment in all cases: NCI-60 one-dose screen, 48 h (100 = growth as untreated, 0 = no growth, -100 = all killed)
# Settings in all cases: 10 µM
# [1] = system: NCI-H23 lung
# [2] = system: NCI-H226 lung
# [3] = system: NCI-H322M lung
# [4] = system: HOP-62 NSCLC
# [5] = system: NCI-H460 lung
# [6] = system: HOP-92 NSCLC
# [7] = system: NCI-H522 lung
# [8] = system: A549/ATCC NSCLC
# [9] = system: 786-0 renal
# [10] = system: COLO 205 colon
# [11] = system: DU-145 prostate
# [12] = system: K-562 leukemia
# [13] = system: MALME-3M melanoma
# [14] = system: MDA-MB-231 breast
# [15] = system: RXF 393 renal
# [16] = system: SF-268 CNS
# [17] = system: SF-295 CNS
# [18] = system: SF-539 CNS
# [19] = system: UACC-257 melanoma
# [20] = system: M14 melanoma
Structure (SMILES),growth [1],growth [2],growth [3],growth [4],growth [5],growth [6],growth [7],growth [8],growth [9],growth [10],growth [11],growth [12],growth [13],growth [14],growth [15],growth [16],growth [17],growth [18],growth [19],growth [20]
COc1ccc([C@H]2C(C(=O)c3ccc(Cl)cc3)C3(N[C@@H]2c2ccccc2)C(=O)Nc2ccc(Cl)cc23)cc1 (stereo not given in full),-56.2% (active),-56.4% (active),20%,-57.2% (active),-11.7% (active),-26.7% (active),-1.74% (active),18.2%,-12% (active),-89.5% (active),14.6%,3.72% (active),-10.6% (active),-68.3% (active),-64.3% (active),20.2%,-63.2% (active),-46.1% (active),9.2% (active),11%
COC(=O)CC1CC1C1Cc2c(nc(N(C)S(C)(=O)=O)nc2C(C)C)-c2ccc(F)cc21 (stereo not given),69.1%,78.8%,96.8%,109%,94.6%,84%,55.6%,92.3%,86%,90.8%,92.7%,34.3%,112%,69.3%,79.8%,93.8%,72.4%,96%,83.8%,70.4%
COc1ccccc1[C@H]1C(C(=O)c2ccc(Cl)cc2)C2(N[C@@H]1c1ccccc1)C(=O)Nc1ccccc12 (stereo not given in full),-55.3% (active),-53.2% (active),10.3%,-21.9% (active),-27.2% (active),-21.8% (active),-27.5% (active),9.22% (active),-15% (active),-88.2% (active),3.98% (active),0.571% (active),-37.4% (active),-71.9% (active),-73.8% (active),10.2%,-63.6% (active),-60.8% (active),-2.04% (active),5.88% (active)
Cc1ccc(/C(N)=N/c2sc(-c3ccccc3)nc2-c2ccccc2)cc1,83.1%,94.3%,90.2%,101%,76.5%,90.2%,83%,80.4%,76.7%,91.1%,89%,28.5%,89.2%,82.5%,82.7%,79.2%,77.6%,79.7%,93.9%,79.6%
CC(C)(C)Nc1nc2cc(Cl)c(Cl)cc2nc1S(C)(=O)=O,-63.6% (active),-83% (active),98%,88.1%,73.1%,-5.25% (active),-80.6% (active),94.1%,44%,31.2%,57.2%,-5.97% (active),-78.5% (active),26.7%,6.24% (active),73.7%,91.1%,47.3%,70.6%,5.68% (active)
Clc1ccc(/C=N/Nc2ncnc3sc4c(c23)CCN(Cc2ccccc2)C4)cc1,13.9%,-54.2% (active),22.3%,-33.5% (active),-75.6% (active),-59.6% (active),1.08% (active),-53.2% (active),-84.8% (active),-86.1% (active),3.38% (active),1.43% (active),-66.9% (active),-65.8% (active),31.5%,-31.2% (active),-81.6% (active),-87.1% (active),-15.5% (active),-63.2% (active)
COc1cccc(COc2ccc(/C=C3\Oc4cc(O)ccc4C3=O)cc2)c1,46.7%,51.3%,89.4%,17.6%,27.4%,16.3%,35.9%,71.4%,-58% (active),113%,31.8%,49.4%,14.3%,28.6%,-19.3% (active),17.2%,9.41% (active),30%,70.6%,35.9%
CS(=O)(=O)Nc1ccc(-c2ccc3c(c2)ncn3-c2ccc(NC(=O)Nc3ccc(Cl)c(C(F)(F)F)c3)cc2)cc1,-70.3% (active),-51% (active),-42.9% (active),-87.1% (active),0.554% (active),-43.5% (active),-87.6% (active),-75.1% (active),-77.9% (active),-90.4% (active),-4.47% (active),-26% (active),-80.8% (active),-84.6% (active),-57.5% (active),2.56% (active),-77.5% (active),-88.8% (active),-57.2% (active),-95.3% (active)
Nc1nnc(-c2c[nH]c3ncccc23)c(-c2c[nH]c3ccc(Br)cc23)n1,57.1%,63.6%,60.5%,49.4%,27.2%,54.8%,47.9%,58.9%,40%,66.9%,62.4%,32.9%,46.8%,41.6%,45.4%,51.8%,41.9%,37.2%,82.1%,50.3%
CN1CCN(c2ccc(C(=O)/C=C/c3ccc(C#N)cc3)cc2)CC1,76.5%,80.7%,94.2%,89.1%,97.1%,77.2%,81.5%,76.3%,73.5%,87.4%,82.1%,7.48% (active),90.4%,65.8%,63.9%,107%,78.2%,56.3%,90.4%,79.6%
CC(=O)Nc1ccc(-n2cnc3cc(-c4ccc(NS(C)(=O)=O)cc4)ccc32)cc1,61%,-68.4% (active),59.1%,75.4%,33.4%,39.7%,46.9%,57%,52.3%,63.9%,58.2%,24%,75.6%,49.4%,92.5%,47.3%,51%,65.3%,64.4%,61.9%
COc1cc(/C=C/C(=O)c2cc(OC)c(OC)c(OC)c2)ccc1Oc1nc(Nc2ccc(F)cc2)nc(N(C)C)n1,-23.7% (active),17.9%,9.59% (active),-44.5% (active),-23% (active),-42.3% (active),-82.7% (active),-48.3% (active),-94.1% (active),7.64% (active),-35.8% (active),2.36% (active),-40.3% (active),-60% (active),-74.9% (active),27.7%,-55.2% (active),-80.6% (active),-30.5% (active),-27.5% (active)
COc1csc(/C=N/NC(=O)c2[nH]c3ccc(Br)cc3c2-c2ccccc2)c1,7.1% (active),23.1%,34.7%,24.9%,-5.74% (active),49.2%,-48.5% (active),13.7%,4.83% (active),-79.9% (active),7.13% (active),4.06% (active),30.9%,3.77% (active),23.3%,23.5%,-10.2% (active),-39.8% (active),34.8%,11.5%
COc1cc2c(cc1OC)CN(CCCCOc1cc(O)c3c(=O)cc(-c4ccccc4)oc3c1)CC2,67.2%,63.5%,92.5%,80.7%,49.6%,64.2%,58.4%,67.7%,23.9%,-43.8% (active),80.3%,-6.81% (active),-68.6% (active),38.5%,29.8%,65.9%,26.2%,48.7%,5.33% (active),-21% (active)
O=C(O)CCCCCCCCCCN1C(=O)/C(=C/c2cnc(-c3ccc(Cl)cc3)s2)SC1=S,11.8%,34.8%,5.41% (active),36.3%,4.44% (active),-40.9% (active),-16% (active),-19.6% (active),28.1%,139%,13.2%,22.1%,80.6%,48.9%,77.4%,49.4%,8.83% (active),36.4%,87.6%,16.5%
